Source: PubChem (National Center for Advancing Translational Sciences (NCATS))
Sampled rows, rich in hits. Any-hit rate of the full collection: about 19%.
MCF10A rereplic – inducers of DNA re-replication in MCF 10A breast cells; hit rate 2.9% among 350,000; MCF 10A DNA re-replication, Hoechst nuclear intensity, 48 h; Potency, µM (titrated, usually from 46.1 µM), for the others: at the highest dose activity, positive = re-replication, most hits filed as activators; also: potency is read from the fitted curve at half-maximal effect; % of control where 0% means no effect; nearly all actives have a fitted effect of over 50% in size
IL-1B inflam inh – inflammasome signaling inhibition, IL-1 beta readout | hit rate 4.7% among 360,000 | activity change, % at 57.5 µM | THP-1 LPS/ATP IL-1B secretion, AlphaLISA, 16 h; stronger effect = lower value; in the data active = activity change below about -50%; inconclusive = mostly about -30% to -49%; also: % is scaled to controls: 0 for no effect and ±100 for the full control effect
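THP-1 cells pretreated 1 hr with compounds (up to 57.5 uM final), then stimulated with LPS (250 ng/mL final) plus ATP (1.25 mM final); secreted IL-1B measured by AlphaLISA after 16 hr, decreased signal indicating inhibition.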
BCR signal inh – blocks chronic active B-cell receptor signaling. Potency, µM (highest dose often 46.1 µM), without a hit: at the top dose activity change, negative = inhibition, usual class: inhibitors. hit rate 0.05% among 340,000. ABC-DLBCL IkBa-CBG/CBR reporter, luminescence ratio, 4 h. AID 493014; active = well fitted inhibition curve with a large enough effect in the signal ratio, with a control signal flat, not every such curve was filed as active; inconclusive = small, poorly fitted or top-dose-only effect, or effect the other way, or a change in a side signal; the % refers to the signal ratio;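 also: potency is read from the fitted curve at half-maximal effect; plate controls were basal doxycycline-induced cells for no effect and cells given 10 µM MG132 for full effect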
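Concentration-response series (up to 46 uM) were applied to TMD8 dual-reporter cells for 4 h at 37C with doxycycline. Green/red ratio, after filter-overlap correction, defined %Activity; red signal alone was normalised to basal cells and zero luminescence.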
TDP1 cell noCPT – qHTS for Inhibitors of human tyrosyl-DNA phosphodiesterase 1 (TDP1): qHTS in cells in absence of CPT | DT40 Tdp1-/- hTDP1 cells, no CPT, ATP luminescence, 48 h | Potency, µM (titrated, usually from 46.2 µM), for inactives: at the highest dose activity change, negative = growth inhibition, actives largely listed as inhibitors | hit rate 15% among 420,000 | AID 686978, 2013; also: potency is read from the fitted curve at half-maximal effect; % is scaled to controls: 0 for no effect and ±100 for the full control effect; nearly all actives have a fitted effect of over 55% in size
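Luminescent ATP content (CellTiter-Glo) served as the growth readout. Knockout chicken DT40 cells expressing human TDP1 were exposed to compounds without camptothecin for a minimum 48 hr at 37 °C.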
DT40 TDP1 CPT – DT40-hTDP1 cell growth loss with CPT; chicken DT40 Tdp1-/-;hTDP1 cells + 20 nM CPT, ATP luminescence, 48 h; Potency, µM (highest dose often 46.2 µM), for the others: at the highest dose activity change, negative = growth inhibition, most hits filed as inhibitors; hit rate 12% among 420,000; also: potency is read from the fitted curve at half-maximal effect; % is scaled to controls: 0 for no effect and ±100 for the full control effect; nearly all actives have a fitted effect of over 55% in size
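Cell growth measured by CellTiter-Glo luminescence after a minimum 48 h, 37 C compound exposure with 20 nM CPT in Tdp1-knockout DT40 cells stably expressing hTDP1, seeded 400/well; qHTS titration format.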
SW480 rerep – inducers of DNA re-replication in SW480 colon cancer cells. SW480 DNA re-replication, Hoechst DNA content imaging, 48 h. Potency, µM (series often up to 46.1 µM), for the others: at the highest dose re-replication activation, hits mostly activators. hit rate 1.8% among 340,000. AID 624297; also: potency is read from the fitted curve at half-maximal effect; % of control where 0% means no effect; nearly all actives have a fitted effect of over 55% in size
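First, 250 cells per well were seeded. Next, compound or vehicle (23 nL) was pinned in, plates sat 48 hr at 37 C. Finally Hoechst was added for 40 min before fluorescence scanning.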
Active calls of the source: *; ? = inconclusive; . = not tested or not shown. Unless noted, calls follow the shape of the dose curve; as a rule, active = well fitted curve in the direction sought with a large enough effect; inconclusive = small, poorly fitted or top-dose-only effect, or another doubt; inactive = no such curve, though single readings can be large; an effect the other way counts as inactive or inconclusive.

SMILES	MCF10A rereplic	IL-1B inflam inh	BCR signal inh	TDP1 cell noCPT	DT40 TDP1 CPT	SW480 rerep
CNC(=S)N/N=C/c1ccc(N(C)C)cc1	?	-20	-4%	?	5%	0%
CCc1ccc(-c2nn(-c3ccc(OC)cc3)c3c2cnc2ccc(OC)cc23)cc1	.	.	.	6.5µM*	?	.
CC1Cc2ccccc2N1C(=O)CSc1nnc(CNc2ccccc2)o1 (stereo unspecified)	-3%	17	13%	?	-15%	-2%
CCc1ccccc1NC(=O)c1ccccc1Sc1ccc([N+](=O)[O-])cc1Cl	1%	-55*	-4%	?	?	-3%
O=C(NCc1cc2ccccc2[nH]1)C1CCC(=O)N(CCCN2CCCC2=O)C1 (stereo unspecified)	-2%	29	6%	14%	-20%	?
O=C(C[C@H]1CC[C@H]2[C@@H](COC[C@@H](O)CN2S(=O)(=O)c2ccccc2)O1)N[C@@H]1CCN(Cc2ccccc2)C1	.	-10	.	-7%	4%	.
COc1ccc(CN(CCC(c2ccc(F)cc2)C2CCOC(C)(C)C2)C(=O)c2ccco2)cc1 (stereo unspecified)	23µM*	-103*	?	16µM*	21µM*	5%
O=C(C1CCC(CNS(=O)(=O)c2ccc(Br)s2)CC1)N1CCN(c2ccccc2Cl)CC1 (stereo unspecified)	.	.	.	8.2µM*	9.2µM*	.
Nc1c(C(=O)Nc2cccc(F)c2)nnn1-c1ccc2c(c1)OCCO2	-12%	-9	?	-24%	-8%	-34%
CN1CCOCCOc2ccccc2OCCOCC1	2%	20	.	2%	10%	-19%
COc1cccc(NC(=O)c2oc3ccccc3c2NC(=O)C(C)(C)C)c1	26µM*	-23	?	?	?	?
Cn1cc(S(=O)(=O)N2CCCC2)cc1C(=O)NCCc1ccccc1	6%	11	3%	?	?	17%
CC(C)C[C@H](NC(=O)c1[nH]cnc1C(=O)N[C@@H](Cc1ccccc1)C(=O)OCc1ccccc1)C(=O)OCc1ccccc1	2%	-3	?	?	?	15%
CC(C)Nc1ncnc2c1ncn2[C@H]1CN(Cc2ccc(-c3ccccc3)cc2)C[C@@H](CO)O1	.	-11	.	5.2µM*	4.6µM*	.
Cc1cc(C(=O)N2CCCC(N3CCN(c4cccc(C(F)(F)F)c4)CC3)C2)c(C)o1 (stereo unspecified)	?	?	?	12µM*	16µM*	18µM*
COc1ccc(NS(=O)(=O)c2c(C)cc(C)cc2C)cn1	3%	7	1%	-16%	-25%	-2%
CN(C)CCN(C(=O)C1=COCCO1)c1nc2ccc(F)cc2s1	-1%	8	.	-10%	-8%	-1%
COc1cccc(C(=O)Oc2c(Br)cc(Br)cc2/C=N/NC(=O)c2cc(C)[nH]n2)c1	?	86	?	9.2µM*	6.5µM*	-2%
CCOCC(=O)Nc1cc([N+](=O)[O-])ccc1OC	-2%	21	0%	0%	4%	?
COc1ccc2c(c1)CC/C(=C\C=C\c1ccccc1)C2=O	26%	-7	-23%	23µM*	?	19%
CC(C)CN1CCc2nc(Nc3ccc(F)cc3F)ncc2C1	.	.	.	?	-3%	.
COc1ccccc1CC(=O)Nc1ccccc1O	-2%	6	3%	-8%	1%	0%
CC(C)(C)c1ccc(-c2nc(C#N)c(NCCCn3ccnc3)o2)cc1	-7%	-95*	?	?	?	-52%
COc1ccc(CC(NC(C)=O)C(=O)NC2CCN(c3nc(C)cc(C)c3C#N)CC2)cc1OC (stereo unspecified)	0.58µM*	4	1%	0%	-16%	-9%
